Our source for the Potency, viability change, negative = cytotoxic and activity change, negative = cytotoxicity values is PubChem BioAssay (Tox21).

“And” between values parts separate entries of the source, which are not always exact repeats. Equal values may be shown once. Inconclusive results are not listed. A number with no mark means an inactive call. The source made the active and inactive calls. Calls follow the shape of the dose curve; as a rule, active = well fitted cell-killing curve with a large enough effect in the repeat runs; inconclusive = weak or mixed curves, or effect the other way; inactive = flat fitted curve, though single readings scatter.

Assay [1] can be described thus: cAMP Responsive Elements (CRE) small molecule antagonists, cell-based qHTS assay: qHTS cell viability counter screen (AID 2060913). Also: nearly all actives have a fitted effect of over 40% in size. The method, boiled down:
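CRE-bla HEK293T cells were seeded in assay medium with 10% dialyzed FBS, incubated 18 hrs at 37 C, then exposed to compounds plus 0.25 uM final NKH477 for 3 hrs. Viability was read by CellTiter-Glo luminescence after 30 min, in the same wells.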

The nature of assay [2]: cAMP Responsive Elements (CRE) small molecule agonists, cell-based qHTS assay: qHTS cell viability counter screen (AID 2060914). Also: nearly all actives have a fitted effect of over 50% in size. The method, boiled down: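 HEK 293T CRE-bla; DMEM + 10% dialyzed FBS, 25 mM HEPES; 18 h pre-incubation; compound 3 h, 37 °C/5% CO2; CellTiter-Glo added after reporter read; luminescence after 30 min RT.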
% is scaled to controls: 0 for no effect and ±100 for the full control effect; potency is read from the fitted curve at half-maximal effect.

As to `CN1CCN(N)CC1`, the Potency entry in assay [1] and in assay [2] was “inactive” in each case.
Consider `CCc1c(C)cc(N)c(CC)c1N`, for which the Potency result in assay [1] and in assay [2] was “inactive” throughout.
For `O=C1OCc2ccccc21`, the Potency entry in assay [1] and in assay [2] was “inactive” each time.
For the compound `Cc1ccc(O)cc1`, the Potency entry in assay [1] and in assay [2] was “inactive” each time.
`CCCCOCCOCCOCCOCCO`: the Potency result in assay [1] and in assay [2] was “inactive” throughout.
Turning to `CN(C(=O)c1c(O)c2ccccc2n(C)c1=O)c1ccccc1`, the Potency result in assay [1] and in assay [2] was “inactive” each time.
In the case of `C=Cc1cccc(C)c1`, the Potency entry in assay [1] and in assay [2] was “inactive” throughout.
For the compound `Nc1nc(-c2ccccc2)c(Br)c(=O)[nH]1`, the Potency result in assay [1] and in assay [2] was “inactive” throughout.
On to `CCOC(=O)C1=NN(c2ccc(Cl)cc2Cl)C(C)(C(=O)OCC)C1` (configuration not stated), for which the Potency entry in assay [1] and in assay [2] was “inactive” in each case.
With `NCCN1CCNCC1`, the Potency result in assay [1] and in assay [2] was “inactive” throughout.
For `OCCC(F)(F)C(F)(F)C(F)(F)C(F)(F)C(F)(F)C(F)(F)C(F)(F)C(F)(F)F`, the Potency entry in assay [1] and in assay [2] was “inactive” in each case.
Take `C=C(C)C(=O)OCCCCCCOC(=O)C(=C)C`: the Potency entry in assay [1] and in assay [2] was “inactive” throughout.
`C=C(C)C(=O)OCCO`: the Potency entry in assay [1] and in assay [2] was “inactive” each time.
In the case of `C=C[Si]1(C)O[Si](C)(C=C)O[Si](C)(C=C)O[Si](C)(C=C)O1` (configuration not stated), the Potency entry in assay [1] and in assay [2] was “inactive” in each case.
As for `O=C(O)CCCCC1CCSS1` (configuration not stated), the Potency result in assay [1] and in assay [2] was “inactive” throughout.
Turning to `CC[C@H](c1ccc(O)cc1)[C@@H](CC)c1ccc(O)cc1`, the Potency result in assay [1] and in assay [2] was “inactive” each time.
On to `CCCCCNCCCCC`, for which the Potency entry in assay [1] and in assay [2] was “inactive” each time.
On to `CCC(=O)OC/C=C/c1ccccc1`, for which the Potency result in assay [1] and in assay [2] was “inactive” in each case.
For `O=[N+]([O-])c1ccccc1C(F)(F)F`, the Potency result in assay [1] and in assay [2] was “inactive” throughout.
Turning to `OC(CCCN1CCCCC1)(c1ccccc1)c1ccccc1`, the Potency entry in assay [1] and in assay [2] was “inactive” in each case.
For the compound `CC(C)CCCCCCc1ccc(O)cc1`, the Potency in assay [1] was 55.4 µM (active) and 27.3 µM (active); in assay [2], 55.4 µM (active) and 30.6 µM (active).
In the case of `Cc1nc2ccc(Cl)cc2[nH]1`, the Potency entry in assay [1] and in assay [2] was “inactive” throughout.
Take `CC1=CC[C@@H](C(C)(C)O)CC1`: the Potency entry in assay [1] and in assay [2] was “inactive” throughout.
Turning to `CCNC(=O)/C=C/c1cccc(Br)c1`, the Potency result in assay [1] and in assay [2] was “inactive” throughout.
As for `NNS(=O)(=O)c1ccc(Oc2ccc(S(=O)(=O)NN)cc2)cc1`, the Potency result in assay [1] and in assay [2] was “inactive” each time.
For `C/C=C(C)/C=C/C=C(C)C`, the Potency entry in assay [1] and in assay [2] was “inactive” each time.
Regarding `Cc1ccc2cccnc2c1`, the Potency entry in assay [1] and in assay [2] was “inactive” each time.
`O=C1CCCCCCCCCCCCCC1`: the Potency result in assay [1] and in assay [2] was “inactive” in each case.
For `Nc1cccc(N)c1`, the Potency entry in assay [1] and in assay [2] was “inactive” each time.
Regarding `Nc1ccc(/C=C/c2ccc(N)cc2S(=O)(=O)O)c(S(=O)(=O)O)c1`, the viability change, negative = cytotoxic in assay [1] was 3.88% [at 0.349 µM]. In assay [2], the activity change, negative = cytotoxicity is 6.77% [at 0.349 µM].
With `Oc1ccc2ccccc2c1`, the Potency result in assay [1] and in assay [2] was “inactive” throughout.
Take `O=C(O)c1ccccc1Nc1cccc(C(F)(F)F)c1`: the Potency result in assay [1] and in assay [2] was “inactive” in each case.
With `CC(C)(C)NC(=O)[C@@H]1CN(Cc2cccnc2)CCN1C[C@@H](O)C[C@@H](Cc1ccccc1)C(=O)N[C@H]1c2ccccc2C[C@H]1O`, the Potency entry in assay [1] and in assay [2] was “inactive” throughout.
As for `CCC(C=O)CC`, the Potency entry in assay [1] and in assay [2] was “inactive” each time.
Turning to `CC/C=C\CCOC(=O)CCCCC`, the Potency result in assay [1] and in assay [2] was “inactive” in each case.
As to `CCc1ccc(O)cc1`, the Potency result in assay [1] and in assay [2] was “inactive” in each case.
With `CCCOCC(C)O` (configuration not stated), the Potency result in assay [1] and in assay [2] was “inactive” in each case.
On to `Cc1cc([N+](=O)[O-])ccc1N`, for which the Potency entry in assay [1] and in assay [2] was “inactive” in each case.
Take `CCCCC(CC)CN1CN(CC(CC)CCCC)CC(C)(N)C1` (configuration not stated): the Potency entry in assay [1] and in assay [2] was “inactive” each time.
As for `O=C(O)c1cc(-c2ccc(F)cc2F)ccc1O`, the Potency result in assay [1] and in assay [2] was “inactive” each time.
Take `ClC/C=C\CCl`: the Potency entry in assay [1] and in assay [2] was “inactive” in each case.
For `NS(=O)(=O)c1cc2c(cc1C(F)(F)F)NCNS2(=O)=O`, the Potency result in assay [1] and in assay [2] was “inactive” throughout.
For `CC(=O)C1=C(C)[C@@H]2C[C@@]3(C1)[C@H](C)CC[C@H]3C2(C)C`, the Potency result in assay [1] and in assay [2] was “inactive” in each case.
`CCOc1nc2cccc(C(=O)O)c2n1Cc1ccc(-c2ccccc2-c2nn[nH]n2)cc1`: the Potency entry in assay [1] and in assay [2] was “inactive” throughout.
Turning to `O=C1OC(=O)C2C3C=CC(C3)C12` (configuration not stated), the Potency result in assay [1] and in assay [2] was “inactive” throughout.
Consider `CC1=C(C/C=C(\C)CCC[C@H](C)CCC[C@H](C)CCCC(C)C)C(=O)c2ccccc2C1=O`, for which the Potency result in assay [1] and in assay [2] was “inactive” each time.
With `CC(C)(C)C(=O)C(Oc1ccc(Cl)cc1)n1ccnc1` (configuration not stated), the Potency entry in assay [1] and in assay [2] was “inactive” each time.
For the compound `COC(=O)c1ccc(C)cc1`, the Potency result in assay [1] and in assay [2] was “inactive” throughout.
On to `CCCCCCCCCCCCCCCCCC[N+](C)(C)C`, for which the Potency is 54.6 µM (active) in assay [1] and 61.3 µM (active) in assay [2].
On to `CN1C(CCl)Nc2cc(Cl)c(S(N)(=O)=O)cc2S1(=O)=O` (configuration not stated), for which the Potency result in assay [1] and in assay [2] was “inactive” in each case.
Take `CCOc1cc(NC(C)=O)ccc1C(=O)OC`: the Potency result in assay [1] and in assay [2] was “inactive” in each case.
For the compound `CCCCN(CCCC)CCCC`, the Potency result in assay [1] and in assay [2] was “inactive” throughout.
Take `O=C(O)Cc1c(Cl)ccc(Cl)c1Cl`: the Potency entry in assay [1] and in assay [2] was “inactive” each time.
As to `O=C1CCC(=O)O1`, the Potency entry in assay [1] and in assay [2] was “inactive” each time.
For `O=[N+]([O-])c1nccn1CO[C@@H](CO)[C@H](O)CO`, the Potency entry in assay [1] and in assay [2] was “inactive” each time.
As for `COCc1ccc(COC)cc1`, the Potency result in assay [1] and in assay [2] was “inactive” throughout.
